Outcome and Potency data for 32 compounds are collected here from PubChem BioAssay (Tox21).

Test [1] in a line: qHTS assay to identify small molecule antagonists of the glucocorticoid receptor (GR) signaling pathway - cell viability counter screen (AID 720693; also: nearly all actives have a fitted effect of over 55% in size). (In general: Quantitative high-throughput screening tests each substance at several concentrations.)
Test [2] is described as follows: qHTS assay for identifying genotoxic compounds that show differential cytotoxicity against isogenic chicken DT40 cell lines with known DNA damage response pathways - wild type cell line (AID 743012). Also: nearly all actives have a fitted effect of over 60% in size. Also: potency is read from the fitted curve at half-maximal effect. In short, it runs like this: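 Luminescent ATP viability signal (CellTiter-Glo, 30 min RT) recorded after wild type DT40 cells were incubated with compounds for 40 h at 37 C/5% CO2.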

Test [3] is described as follows: qHTS assay for identifying genotoxic compounds that show differential cytotoxicity against isogenic chicken DT40 cell lines with known DNA damage response pathways - Rev3 mutant cell line (AID 743014). Also: nearly all actives have a fitted effect of over 55% in size. Also: potency is read from the fitted curve at half-maximal effect.
The nature of test [4]: qHTS assay for identifying genotoxic compounds that show differential cytotoxicity against isogenic chicken DT40 cell lines with known DNA damage response pathways - Rad54/Ku70 mutant cell line (AID 743015). Also: nearly all actives have a fitted effect of over 60% in size. Also: potency is read from the fitted curve at half-maximal effect.
A short description of test [5]: qHTS assay to identify small molecule antagonists of the androgen receptor (AR) signaling pathway using the MDA cell line - cell viability counter screen (AID 743041; also: nearly all actives have a fitted effect of over 45% in size). The essentials: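 Compound exposure lasted 16 h at 37C in MDA-kb2 AR-luc cells stimulated with R1881. Protease-based CellTiter-Fluor reagent was applied for the final 30 min and fluorescence measured.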

Test [6] deals with Androgen receptor (Homo sapiens) (UniProt P10275). Briefly: qHTS assay to identify small molecule agonists of the androgen receptor (AR) signaling pathway (AID 743036; active = well fitted activation curve with a large enough effect in the signal ratio in the repeat runs, with a control signal flat, not every such curve was filed as active; the % refers to the signal ratio). The essentials:
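Fluorescence from a beta-lactamase FRET substrate served as read-out in AR-UAS-bla GripTite HEK293 cells. Cells were treated with DMSO-dissolved compounds for 16 h at 37C, then with LiveBLAzer B/G substrate for 2 h at room temperature.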

Test [7] has the same target. In words: qHTS assay to identify small molecule agonists of the androgen receptor (AR) signaling pathway using the MDA cell line (AID 743040; also: nearly all actives have a fitted effect of over 20% in size). In short, it runs like this:
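Testing was done with the MDA-kb2 AR-luc line, a human breast carcinoma stably transfected with MMTV-luciferase containing AR and GR response elements. Cells were exposed 16 h at 37C before ONE-Glo luminescence detection.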

Test [8] in a line: qHTS assay to identify small molecule antagonists of the androgen receptor (AR) signaling pathway - cell viability counter screen (AID 743033; also: nearly all actives have a fitted effect of over 45% in size).
Test [9] addresses Androgen receptor (Homo sapiens) (UniProt P10275). In words: qHTS assay to identify small molecule antagonists of the androgen receptor (AR) signaling pathway (AID 743035; active = well fitted inhibition curve with a large enough effect in the signal ratio in the repeat runs, not every such curve was filed as active; the % refers to the signal ratio; also: potency is read from the fitted curve at half-maximal effect). In short, it runs like this:
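Quantitative HTS of the Tox21 10K library used HEK293 AR-UAS-bla cells stimulated with R1881 alongside compound for 16 h at 37C, followed by beta-lactamase FRET detection (LiveBLAzer B/G, 2 h, RT).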

Test [10] has the same target. Briefly: qHTS assay to identify small molecule antagonists of the androgen receptor (AR) signaling pathway using the MDA cell line (AID 743042; also: nearly all actives have a fitted effect of over 55% in size). The essentials:
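MDA-kb2 breast carcinoma cells carrying MMTV-luciferase (AR/GR responsive) were co-treated with compounds and the agonist R1881 for 16 h at 37C. Inhibition read as ONE-Glo luminescence; CellTiter-Fluor fluorescence measured in parallel for cytotoxicity.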

Where “and” joins values, the source holds several entries; their conditions need not be identical. Equal entries are not always repeated. Inconclusive results are not listed. Calls of active or inactive are those of the source. Unless noted, calls follow the shape of the dose curve; as a rule, active = well fitted curve in the direction sought with a large enough effect in the repeat runs; inconclusive = weak or mixed curves; inactive = no such curve, though single readings can be large; an effect the other way counts as inactive or inconclusive.

Androgen receptor (Homo sapiens), sequence (P10275 whole entry, looked up): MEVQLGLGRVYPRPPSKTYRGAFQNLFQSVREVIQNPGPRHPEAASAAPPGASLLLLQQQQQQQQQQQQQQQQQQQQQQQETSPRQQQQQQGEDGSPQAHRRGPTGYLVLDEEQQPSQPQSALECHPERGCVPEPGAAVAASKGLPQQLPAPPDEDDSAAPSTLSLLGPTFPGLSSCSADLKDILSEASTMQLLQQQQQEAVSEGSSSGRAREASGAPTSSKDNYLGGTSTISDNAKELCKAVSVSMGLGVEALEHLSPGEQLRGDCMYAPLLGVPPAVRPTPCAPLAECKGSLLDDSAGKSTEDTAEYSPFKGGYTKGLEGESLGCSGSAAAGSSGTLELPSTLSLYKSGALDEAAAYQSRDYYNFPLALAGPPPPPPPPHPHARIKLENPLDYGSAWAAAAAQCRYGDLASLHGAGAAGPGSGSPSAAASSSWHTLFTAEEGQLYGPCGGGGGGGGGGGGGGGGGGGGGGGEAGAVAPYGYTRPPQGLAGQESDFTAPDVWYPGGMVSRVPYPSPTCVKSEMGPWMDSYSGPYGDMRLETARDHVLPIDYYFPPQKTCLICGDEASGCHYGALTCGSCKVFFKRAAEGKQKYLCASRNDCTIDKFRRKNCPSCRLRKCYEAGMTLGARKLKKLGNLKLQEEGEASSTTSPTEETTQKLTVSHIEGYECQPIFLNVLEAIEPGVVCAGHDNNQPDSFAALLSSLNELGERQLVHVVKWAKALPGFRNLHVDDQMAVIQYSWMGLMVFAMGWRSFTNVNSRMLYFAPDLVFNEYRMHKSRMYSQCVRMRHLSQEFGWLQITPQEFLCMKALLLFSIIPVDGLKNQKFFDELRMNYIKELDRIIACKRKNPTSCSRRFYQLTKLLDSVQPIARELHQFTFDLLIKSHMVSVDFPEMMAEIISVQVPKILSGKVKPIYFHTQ

Regarding `CCCCCCC`, the outcome in test [1] was inactive. For the same compound, the Potency entry in test [2], in [3], in [4] and in [5] was “inactive” each time.

For the compound `CCC(=O)c1ccc2c(c1)N(CCCN(C)C)c1ccccc1S2`, the outcome in test [1] and in [6] was inactive. The Potency was 4.73 µM (active) in test [2], 8.41 µM (active) in test [3] and 7.5 µM (active) in test [4]. For the same compound, the Potency result in [7] was “inactive”.

Regarding `OC[C@H]1O[C@@H](O[C@H]2[C@H](O)[C@@H](O)[C@H](O)O[C@@H]2CO)[C@H](O)[C@@H](O)[C@H]1O`, the call in [1], in test [8], in [6] and in test [10] was inactive. In addition, the Potency result in test [2], in test [3], in [9], in [7] and in test [5] was “inactive” each time.

Turning to `COc1ccc(S(=O)(=O)Nc2nnc(CC(C)C)s2)cc1`, in test [1], the compound was classed as inactive. Besides, the Potency entry in test [2], in test [3], in test [4] and in test [5] was “inactive” each time.

Turning to `CCCOCCC`, in test [1], the result was inactive. In addition, the Potency result in test [2], in test [3], in [4] and in test [5] was “inactive” throughout.

`CCOC(=O)NCCC[Si](OCC)(OCC)OCC`: in test [1], the outcome was inactive. Also, the Potency entry in test [2], in [3], in test [4] and in test [5] was “inactive” throughout.

Consider `NCCC(O)(P(=O)(O)O)P(=O)(O)O`, for which the result in test [1] was inactive. The Potency entry in test [2], in [3], in test [4] and in [5] was “inactive” throughout.

As to `Cn1cnc2c(F)c(Nc3ccc(Br)cc3Cl)c(C(=O)NOCCO)cc21`, the outcome in test [1] and in [6] was inactive. In addition, the Potency result in [2], in test [3], in [4], in test [9], in [7] and in [5] was “inactive” each time.

On to `O=C(O[C@@H](C(=O)O)[C@@H](OC(=O)c1ccccc1)C(=O)O)c1ccccc1`, for which the outcome in test [1] and in test [8] was inactive. Further, the Potency result in [2], in test [3], in test [4] and in [5] was “inactive” in each case.

Consider `CCc1cc(Cl)c(OC)c(C(=O)NC[C@@H]2CCCN2CC)c1O`, for which the result in test [1] and in test [8] was inactive. Further, the Potency in test [2] is 5.96 µM (active) and 8.04 µM (active) and 6.68 µM (active); in [3], 7.5 µM (active) and 9.02 µM (active) and 9.44 µM (active); in test [4], 11.9 µM (active) and 10.1 µM (active). For the same compound, the Potency entry in [5] was “inactive”.

In the case of `O=[N+]([O-])c1nccn1CO[C@@H](CO)[C@H](O)CO`, the result in [1] was inactive. For the same compound, the Potency entry in test [2], in test [3], in [4] and in test [5] was “inactive” throughout.

With `NCCCN1CCN(CCCN)CC1`, the result in [1], in test [6] and in [10] was inactive. In addition, the Potency entry in test [2], in test [3], in test [4], in test [9], in [7] and in test [5] was “inactive” throughout.

With `CCCCN1C[C@H](O)[C@@H](O)[C@H](O)[C@H]1CO`, the compound was called inactive in [1]. In addition, the Potency result in test [2], in [3], in [4] and in test [5] was “inactive” throughout.

As to `CN(C)C(=O)NC1(c2ccccc2)CCN(CCC[C@]2(c3ccc(Cl)c(Cl)c3)CCCN(C(=O)c3ccccc3)C2)CC1`, in [1], the compound was classed as inactive. Moreover, the Potency in [2] is 10.3 µM (active); in test [3], 14.6 µM (active); in test [4] it was 9.2 µM (active). The Potency entry in [5] is “inactive”.

For `CC(=O)OC(C)OC(C)=O`, the result in test [1], in test [8], in test [6] and in test [10] was inactive. Besides, the Potency entry in [2], in test [9], in [7] and in [5] was “inactive” each time. The Potency in [3] was 70.7 µM (active).

As for `Cc1nc(-c2ccccn2)ncc1C(=O)Nn1cc(C)c2cc(F)ccc21`, the call in test [1] and in test [6] was inactive. Further, the Potency in test [2] was 61.1 µM (active); in test [3], 61.1 µM (active); in test [4], 30.6 µM (active); in [9] it was 49 µM (active). Moreover, the Potency result in test [7] and in [5] was “inactive” each time.

Regarding `COc1ccccc1N1CCN(CCCNc2cc(=O)n(C)c(=O)n2C)CC1`, in [1], the call was inactive. Also, the Potency entry in test [2], in [3], in test [4] and in test [5] was “inactive” in each case.

As to `CCCCCCOc1ccc(N)cc1`, the call in test [1] and in test [8] was inactive. In addition, the Potency is 61.1 µM (active) in test [2], 43.3 µM (active) in test [3] and 54.5 µM (active) in test [4]. For the same compound, the Potency entry in [5] is “inactive”.

With `C[C@@H]1CN(c2c(F)c(N)c3c(=O)c(C(=O)O)cn(C4CC4)c3c2F)C[C@H](C)N1`, the compound was classed as inactive in [1] and in [8]. Besides, the Potency entry in test [2], in test [3] and in [5] was “inactive” throughout.

Turning to `Cc1ccsc1C(=CCCN1CCC[C@@H](C(=O)O)C1)c1sccc1C`, the outcome in test [1], in [8], in test [6] and in test [10] was inactive. Further, the Potency entry in test [2], in [3], in test [9], in test [7] and in test [5] was “inactive” each time.

For the compound `Cc1ccc([N+](=O)[O-])c(N)c1`, the outcome in test [1] and in test [8] was inactive. In addition, the Potency entry in test [2], in test [3] and in [5] was “inactive” in each case.

For the compound `Cc1ccc(C(C)C)cc1O`, the outcome in test [1] and in [8] was inactive. Moreover, the Potency result in [2], in test [3] and in test [5] was “inactive” throughout.

For `NS(=O)(=O)c1cc(-c2nn[nH]n2)c(NCc2cccs2)cc1Cl`, the compound was classed as inactive in test [1]. The Potency result in test [2], in [3] and in test [5] was “inactive” in each case.

Regarding `CC/C=C\CCOC(=O)CCCCC`, in test [1], the compound was classed as inactive. Besides, the Potency result in [2], in [3] and in test [5] was “inactive” throughout.

As for `CCCCCCCCCCCCOCCOS(=O)(=O)O`, the outcome in [1] and in test [8] was inactive. The Potency entry in [2], in [3] and in [5] was “inactive” throughout.

Turning to `CCOc1ccc(NC(N)=O)cc1`, the call in test [1] and in test [8] was inactive. In addition, the Potency entry in test [2], in test [3] and in [5] was “inactive” throughout.

As to `NNS(=O)(=O)c1ccc(Oc2ccc(S(=O)(=O)NN)cc2)cc1`, the compound was called inactive in test [1] and in test [8]. Moreover, the Potency entry in [2] and in test [5] was “inactive” in each case. The Potency in test [3] was 27.3 µM (active).

For `C=Cc1ccccc1`, the result in test [1] and in [8] was inactive. Also, the Potency result in [2], in test [3] and in test [5] was “inactive” in each case.

As for `Cc1cc(NS(=O)(=O)c2ccc(N)cc2)nc(C)n1`, the outcome in test [1] and in test [8] was inactive. The Potency entry in test [2], in test [3] and in test [5] was “inactive” throughout.

For `CCCCCCCCCC#N`, the compound was called inactive in [1] and in test [8]. Moreover, the Potency result in [2], in test [3] and in [5] was “inactive” in each case.

With `Cc1cc2nc(N)sc2cc1C`, the compound was called inactive in [1], in test [8] and in test [10]. Besides, the Potency in test [2] was 61.7 µM (active); in [3], 55 µM (active). In addition, the Potency result in test [7] and in test [5] was “inactive” throughout.

Take `OCCN1CCN(CCO)CC1`: the compound was called inactive in [1] and in [8]. Moreover, the Potency entry in [2], in [3] and in test [5] was “inactive” each time.
